The record followed here is the supplement of paper PMC7261846.

± gives the uncertainty stated by the source.

For the assay, the system named is Candida albicans SNY425 biofilm. Kind of assay: biofilm OD600 with compound plus antifungal (OD600 (absorbance)); higher = more biofilm remaining.
Setting [1] is: assay detail: disruption of 24-h mature biofilm (compound + antifungal for a second 24 h).
Where [2] appears, read: assay detail: sustained inhibition (compound + antifungal during 90-min adherence and 24-h growth).

Consider `CN1C(=O)[C@]23CC4=CC=C[C@H](O)[C@H]4N2C(=O)[C@@]1(CO)SS3` [Gliotoxin] + OC(Cn1cncn1)(Cn1cncn1)c1ccc(F)cc1F [fluconazole] (first compound 1 µM), for which the “biofilm OD600” value runs as follows: under setting [1], 0.211 ± 0.0079; under setting [2], 0.0782 ± 0.0052.
The matching figures for `NCCc1ccc(S(=O)(=O)F)cc1` + C[C@@H]1[C@H](O)[C@@H](C)/C=C/C=C/C=C/C=C/C=C/C=C/C=C/[C@H](O[C@@H]2O[C@H](C)[C@@H](O)[C@H](N)[C@@H]2O)C[C@@H]2O[C@](O)(C[C@@H](O)C[C@@H](O)[C@H](O)CC[C@@H](O)C[C@@H](O)CC(=O)O[C@H]1C)C[C@H](O)[C@H]2C(=O)O [amphotericin B] (first compound 4 µM): 0.303 ± 0.0047 and 0.184 ± 0.011.
For `NCCc1ccc(S(=O)(=O)F)cc1` + CC[C@H](C)C[C@H](C)CCCCCCCCC(=O)N[C@H]1C[C@@H](O)[C@@H](NCCN)NC(=O)[C@@H]2[C@@H](O)CCN2C(=O)[C@H]([C@H](O)CCN)NC(=O)[C@H]([C@H](O)[C@@H](O)c2ccc(O)cc2)NC(=O)[C@@H]2C[C@@H](O)CN2C(=O)[C@H]([C@@H](C)O)NC1=O [caspofungin] (first compound 4 µM), the “biofilm OD600” value was determined as 0.29 ± 0.0053 under setting [1] and 0.172 ± 0.0053 under setting [2].
The matching figures for `NCCc1ccc(S(=O)(=O)F)cc1` + OC(Cn1cncn1)(Cn1cncn1)c1ccc(F)cc1F [fluconazole] (first compound 4 µM): 0.278 ± 0.0089 and 0.109 ± 0.0077.
The matching figures for `CN1C(=O)[C@]23CC4=CC=C[C@H](O)[C@H]4N2C(=O)[C@@]1(CO)SS3` [Gliotoxin] + C[C@@H]1[C@H](O)[C@@H](C)/C=C/C=C/C=C/C=C/C=C/C=C/C=C/[C@H](O[C@@H]2O[C@H](C)[C@@H](O)[C@H](N)[C@@H]2O)C[C@@H]2O[C@](O)(C[C@@H](O)C[C@@H](O)[C@H](O)CC[C@@H](O)C[C@@H](O)CC(=O)O[C@H]1C)C[C@H](O)[C@H]2C(=O)O [amphotericin B] (first compound 1 µM): 0.226 ± 0.0062 and 0.0908 ± 0.0077.
The matching figures for `CN1C(=O)[C@]23CC4=CC=C[C@H](O)[C@H]4N2C(=O)[C@@]1(CO)SS3` [Gliotoxin] + CC[C@H](C)C[C@H](C)CCCCCCCCC(=O)N[C@H]1C[C@@H](O)[C@@H](NCCN)NC(=O)[C@@H]2[C@@H](O)CCN2C(=O)[C@H]([C@H](O)CCN)NC(=O)[C@H]([C@H](O)[C@@H](O)c2ccc(O)cc2)NC(=O)[C@@H]2C[C@@H](O)CN2C(=O)[C@H]([C@@H](C)O)NC1=O [caspofungin] (first compound 1 µM): 0.217 ± 0.0081 and 0.0858 ± 0.0052.
